These results are taken from PubChem BioAssay (EPA / NIEHS).

Calls of active or inactive are those of the source. The calls were made as follows: active = hit-call score of the fitted dose curve at least 0.9, where 1 is the maximum; inactive = score below 0.9.

The assay in a line: ATG_PXRE_CIS: Attagene CIS-FACTORIAL HepG2 Assay for human Pregnane X Receptor Element (PXRE) (AID 2282957). The note with it: HepG2 Attagene CIS-FACTORIAL PXRE reporter, mRNA; actives raise or lower the signal. Here is the method: ATG_CIS is a cell-based, multiplexed-readout assay that uses HepG2, a human liver cell line, with measurements taken at 24 hours after chemical dosing in a 24-well plate.ATG_PXRE_CIS is one of 52 assay component(s) measured or calculated from the ATG_CIS assay. It is designed to make measurements of mRNA induction, a form of inducible reporter, as detected with fluorescence intensity signals by Reverse transcription polymerase chain reaction (RT-PCR) and Capillary electrophoresis technology.Data from the assay component ATG_PXRE_CIS was analyzed into 1 assay endpoint. This assay endpoint, ATG_PXRE_CIS, was analyzed with bidirectional fitting relative to DMSO as the negative control and baseline of activity. Using a type of inducible reporter, measures of mRNA for gain or loss-of-signal activity can be used to understand the reporter gene at the transcription factor-level as they relate to the gene NR1I2. Furthermore, this assay endpoint can be referred to as a primary readout, because this assay has produced multiple assay endpoints where this one serves a reporter gene function. To generalize the intended target to other relatable targets, this assay endpoint is annotated to the nuclear receptor intended target family, where the subfamily is non-steroidal.
Human liver HepG2 cells are transiently transfected with multiple reporter transcription units (MRTUs) in 6-well plates using FuGene 6 reagent (Roche; 3 ml FuGene/1 mg DNA). The MRTU constructs are regulated by a cis-regulating element (promoter). […] A major difference between the CIS and TRANS system is that in CIS activities of endogenous TFs are measured, whereas the TRANS assay evaluates changes in activities of exogenous, chimeric NR-Gal4 proteins. […] At the end of 24 hour incubation, total RNA was isolated using TriZol reagent (Invitrogen). The isolated RNA is then reverse-transcribed using oligo(dT) primer and Mo-MLV reverse transcriptase (Invitrogen) with DNAse I (Ambion) treatment for 30 min. The one-tenth of the produced cDNA was amplified by PCR using Taq DNA polymerase (Invitrogen) and two reporter sequence-specific primers. The PCR products were fluorescently labeled by primer extension with 6-arboxyfluorescein (6-FAM) 5'-labeled reporter sequence-specific primer (2 min at 95 C, 20 s at 68 C and 10 min at 72 C) and these products were digested with 5U of HpaI (New England Biolabs) for 2h at 37 C. The fragments were purified using Qiaquick PCR columns (Qiagen), analyzed on an ABI 3130xL genetic analyzer (Applied Biosystems) with peak positions identified by using a set of X-rhodamine (ROX)-labeled MapMarker1000 molecular weight standards (BioVentures). The raw capillary electrophoresis data was processed using Attagraph software (Attagene).
With `ClCCBr`, the compound was classed as inactive.

By AC50 is commonly meant the concentration at which the activity in the assay is half-maximal. With `C1CCC(NC2CCCCC2)CC1`, the AC50 was 16.7 µM (active). For the compound `CC(=[OH+])/C=C(/C)[O-].CC(=[OH+])/C=C(/C)[O-].CC(=[OH+])/C=C(/C)[O-].[Fe]`, the compound was called inactive. Regarding `ClCC(Cl)CCl`, the compound was classed as inactive. For the compound `O=C(O)Cc1ccccc1`, the outcome was inactive. Turning to `COP(=S)(OC)Oc1c(Cl)cc(C)cc1Cl`, the AC50 is 4.62 µM (active). Turning to `ClC(Cl)=C(Cl)C(Cl)=C(Cl)Cl`, the AC50 was 130 µM (active). Take `Cc1cc(=O)[nH]o1`: the AC50 was 42.8 µM (active). For `CC(C)OC(=O)Nc1ccccc1`, the AC50 was 100 µM (active). In the case of `Nc1cccc2ccccc12`, the AC50 was 25.7 µM (active). For `CC(C)CCCCCCOC(=O)c1ccccc1C(=O)OCCCCCCC(C)C`, the AC50 was 1.39 µM (active). Consider `Cc1ccc2ccccc2c1C`, for which the AC50 was 10.1 µM (active). With `Nc1cccc(Cl)c1`, the compound was called inactive. Regarding `CC(C)(c1ccc(OCC2CO2)cc1)c1ccc(OCC2CO2)cc1` (stereo not given), the AC50 was 8.18 µM (active). As for `C=CC#N`, the outcome was inactive. Regarding `CC1(C)CCC(Cc2ccc(Cl)cc2)C1(O)Cn1cncn1` (stereo not given), the AC50 is 2.43 µM (active).

With `COP(=S)(OC)Oc1cc(Cl)c(Cl)cc1Cl`, the AC50 is 26.7 µM (active). Consider `CCOP(=S)(OCC)SCSP(=S)(OCC)OCC`, for which the concentration at half-maximal activity (AC50) was 0.192 µM (active).

Turning to `O=C(NCO)NCO`, the AC50 is 27.2 µM (active). Consider `OCC(O)CCl` (stereo not given), for which the compound was classed as inactive. With `Clc1ccc(COC(Cn2ccnc2)c2ccc(Cl)cc2Cl)cc1` (stereo not given), the AC50 was 0.697 µM (active). For `CCC1(c2ccc(N)cc2)CCC(=O)NC1=O` (stereo not given), the AC50 was 64.9 µM (active).

Consider `N#Cc1ccccn1`, for which the outcome was inactive. For `Cc1ccccc1N`, the result was inactive. `NNC(=S)NN`: the outcome was inactive.

Consider `C[C@]12CC[C@H](O)CC1=CC[C@@H]1[C@@H]2CC[C@]2(C)C(=O)CC[C@@H]12`, for which the AC50 was 27.3 µM (active).

Take `C=CC(=O)OCCCCCC(C)C`: the AC50 is 69.5 µM (active). The same measure, in the same setting: the figure for `CCOC(=O)Nc1cccc(OC(=O)Nc2ccccc2)c1` is 100 µM (active). With `C=CCc1ccc(OC)cc1`, the AC50 is 26.6 µM (active). Consider `CCC(C)c1cccc(C(C)CC)c1O` (stereo not given), for which the AC50 was 5.61 µM (active). Regarding `Oc1ccc(-c2ccccc2)cc1`, the compound was classed as inactive. Regarding `N#CCCO`, the result was inactive. For the compound `ClC1=C(Cl)[C@]2(Cl)[C@@H]3[C@@H](Cl)[C@@H](Cl)C[C@@H]3[C@@]1(Cl)C2(Cl)Cl`, the compound was called inactive. For the compound `CC(=O)[O][Hg][c]1ccccc1`, the concentration at half-maximal activity (AC50) is 3.71 µM (active). As to `COc1cc(OC)nc(NC(=O)NS(=O)(=O)c2ncccc2C(=O)N(C)C)n1`, the result was inactive. Turning to `CCCCCCCCSC(=O)Oc1cc(Cl)nnc1-c1ccccc1`, the AC50 was 27.1 µM (active).

For the compound `CCC[CH2][Sn]([CH2]CCC)([CH2]CCC)[O]C(=O)c1ccccc1`, the compound was classed as inactive.

In the case of `COC(=O)Cc1ccccc1`, the result was inactive. As to `CCSC(C)CC1CC(=O)C(C(CC)=NOC/C=C/Cl)=C(O)C1` (stereo not given), the AC50 is 5.61 µM (active). On to `C=CC(=O)N(C)C`, for which the call was inactive.
